This is an account of results in publication PMC4242493, “Sequence specificity incompletely defines the genome-wide occupancy of Myc”.

Whole data set: some 33,000 sequences, median “normalized occupancy” near 0.075, cut for the highest 2% near 0.095. For the sample, the highest values were picked, then their nearest neighbours and some sequences at random.

Chain of MaxL homodimer (P61244 whole entry): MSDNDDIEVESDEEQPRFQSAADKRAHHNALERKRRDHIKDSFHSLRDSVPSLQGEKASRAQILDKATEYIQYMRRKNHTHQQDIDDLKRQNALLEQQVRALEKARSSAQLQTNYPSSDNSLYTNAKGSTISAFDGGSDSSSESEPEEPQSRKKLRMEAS

In the assay the target is MaxL homodimer (Homo sapiens, UniProt P61244 1-160). The assay is described as follows: universal protein-binding microarray (PBM); PBS-based mixture, 10 nM His-tagged protein dimer, 2% milk, 200 ng/uL BSA, 50 ng/uL salmon testes DNA, 0.02% TX-100; detection with Alexa 488 anti-His antibody;; high values mean tight binding. The settings on record: protein: recombinant; tags: C-terminal His-tag (pET21a); chain copies: 2; dsDNA, one strand shown. Summed up:
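His-tagged protein dimer at 10 nM was incubated on Agilent 4 x 44 K arrays with the 'all 10-mer' universal design. Bound protein was tagged with 10 ng/μL fluorophore-conjugated anti-His antibody, and arrays were scanned on a GenePix 4400A. Binding occupancy for each 8-mer is its fluorescence intensity normalised to the highest-ranked 8-mer's intensity.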
As to CCCCCACA, the binding signal came out at 0.0839 normalized occupancy.

Turning to ACACGTCT, the binding signal was found to be 0.0781 normalized occupancy.

Turning to GACAGAGA, the binding signal amounted to 0.0724 normalized occupancy.

Consider GGCGTTCA, for which the binding signal stood at 0.0718 normalized occupancy.

Take CTACCCGA: the binding signal is 0.0741 normalized occupancy.

Take ACAATGCG: the binding signal was 0.0867 normalized occupancy.

For the sequence GTCATGGA, the binding signal turned out to be 0.0831 normalized occupancy.

In the case of CACGCTAC, the binding signal came out at 0.0972 normalized occupancy.

As to CATCACCC, the binding signal was 0.0788 normalized occupancy.

As to AGGAAAAC, the binding signal was determined as 0.075 normalized occupancy.

Regarding CCGTGAGA, the binding signal stood at 0.0755 normalized occupancy.

Turning to AAGTGATA, the binding signal was determined as 0.0795 normalized occupancy.

On to AAGAGGAA, for which the binding signal turned out to be 0.0726 normalized occupancy.

In the case of GCCGTGGA, the binding signal came to 0.0736 normalized occupancy.

Take TCGTGCCA: the binding signal turned out to be 0.0874 normalized occupancy.

Consider CCACGCGA, for which the binding signal worked out at 0.131 normalized occupancy.

GAGTTGCC: the binding signal is 0.0729 normalized occupancy.

Turning to AACTTATT, the binding signal was found to be 0.0797 normalized occupancy.

With ATGTTGCA, the binding signal is 0.0888 normalized occupancy.

For the sequence GATGCGAC, the binding signal came out at 0.0759 normalized occupancy.

For the sequence CTCATGAG, the binding signal turned out to be 0.0946 normalized occupancy.

On to AACAAACC, for which the binding signal came out at 0.074 normalized occupancy.

For the sequence ACGCACGG, the binding signal came to 0.0828 normalized occupancy.

In the case of AGAATGTG, the binding signal amounted to 0.0881 normalized occupancy.

Turning to GGTACCCA, the binding signal was 0.0727 normalized occupancy.

As to AAAGAGCA, the binding signal stood at 0.0761 normalized occupancy.

In the case of ACCGTGTG, the binding signal amounted to 0.0873 normalized occupancy.

In the case of ACTTGGTA, the binding signal was 0.0735 normalized occupancy.

In the case of AGCATATC, the binding signal was determined as 0.0822 normalized occupancy.

For ACACGTTG, the binding signal stood at 0.128 normalized occupancy.

On to ATAGCATC, for which the binding signal was determined as 0.0799 normalized occupancy.

Consider ATCATTCG, for which the binding signal turned out to be 0.0804 normalized occupancy.

With AGCGCATG, the binding signal came out at 0.109 normalized occupancy.

Consider AACACACA, for which the binding signal worked out at 0.0847 normalized occupancy.

For ATCGCATC, the binding signal turned out to be 0.0742 normalized occupancy.

For the sequence CCACACAC, the binding signal came to 0.0837 normalized occupancy.

AGCACGTA: the binding signal is 0.0853 normalized occupancy.

Regarding CATGCCAA, the binding signal amounted to 0.0927 normalized occupancy.

As for AGTTGGTC, the binding signal was found to be 0.0747 normalized occupancy.

As for AAAGCGTG, the binding signal amounted to 0.11 normalized occupancy.

Consider CAAACCTC, for which the binding signal came to 0.0765 normalized occupancy.

For the sequence ACCACGCA, the binding signal worked out at 0.0954 normalized occupancy.

On to ACCACGGA, for which the binding signal came out at 0.0736 normalized occupancy.

In the case of CGTACACA, the binding signal stood at 0.0813 normalized occupancy.

For GTTGCCCA, the binding signal was determined as 0.0762 normalized occupancy.

As to AAATTGCC, the binding signal worked out at 0.0721 normalized occupancy.

With ACGTGTAA, the binding signal worked out at 0.1 normalized occupancy.

Turning to GATGTGTA, the binding signal came out at 0.0848 normalized occupancy.

Take AAGTTAGA: the binding signal turned out to be 0.0733 normalized occupancy.

As for ATCCACGC, the binding signal was determined as 0.109 normalized occupancy.

For GATGAGGC, the binding signal came out at 0.0786 normalized occupancy.

With AAACGTGT, the binding signal is 0.1 normalized occupancy.

Consider CCATATGA, for which the binding signal was 0.0926 normalized occupancy.

In the case of AAACGTTG, the binding signal worked out at 0.0765 normalized occupancy.

Turning to GATGCTCA, the binding signal was determined as 0.0734 normalized occupancy.

On to CCATGCTC, for which the binding signal was found to be 0.0989 normalized occupancy.

For the sequence AGCGTGCC, the binding signal turned out to be 0.0969 normalized occupancy.

On to GCATGACA, for which the binding signal amounted to 0.088 normalized occupancy.

CCCGCGGG: the binding signal was found to be 0.0758 normalized occupancy.

In the case of AAATGCGT, the binding signal was found to be 0.0858 normalized occupancy.

Regarding ATGCACGA, the binding signal was found to be 0.0913 normalized occupancy.

For the sequence CATCACGC, the binding signal is 0.0961 normalized occupancy.

For ATTCACCG, the binding signal came to 0.0732 normalized occupancy.

Regarding AAGTGCAT, the binding signal amounted to 0.085 normalized occupancy.

On to AGGGTGGA, for which the binding signal amounted to 0.074 normalized occupancy.

For the sequence AGCACGAG, the binding signal was determined as 0.0964 normalized occupancy.

Turning to CAATGTGA, the binding signal is 0.0948 normalized occupancy.

GACGTTTA: the binding signal was 0.0757 normalized occupancy.

With AACATGGG, the binding signal amounted to 0.0935 normalized occupancy.

Regarding TATGCTAA, the binding signal was 0.0798 normalized occupancy.

Consider CACGCGCC, for which the binding signal was 0.116 normalized occupancy.

Turning to CCAGAATC, the binding signal is 0.0733 normalized occupancy.

In the case of ATTGAGAG, the binding signal came to 0.0765 normalized occupancy.

For CATATGCC, the binding signal came out at 0.095 normalized occupancy.

Take AAGAGGCA: the binding signal was 0.0761 normalized occupancy.

With CGACTAAA, the binding signal amounted to 0.0736 normalized occupancy.

Turning to GACGTGGC, the binding signal turned out to be 0.0846 normalized occupancy.

On to CTGTGCAC, for which the binding signal turned out to be 0.0869 normalized occupancy.

In the case of AGCATGCG, the binding signal turned out to be 0.124 normalized occupancy.

With CGCGTGAG, the binding signal stood at 0.109 normalized occupancy.

For ATTCAGCA, the binding signal came to 0.0725 normalized occupancy.

Regarding CGCGTGCA, the binding signal was 0.134 normalized occupancy.

On to CAACGTTA, for which the binding signal worked out at 0.0767 normalized occupancy.

As to AACGCTTA, the binding signal was 0.0733 normalized occupancy.

Regarding CTTGAGTC, the binding signal came to 0.0726 normalized occupancy.

GGAGAGCA: the binding signal turned out to be 0.0742 normalized occupancy.

Take ACCATGAA: the binding signal amounted to 0.0755 normalized occupancy.

For GCTTACCA, the binding signal was 0.0723 normalized occupancy.

ACTCATGC: the binding signal was determined as 0.0969 normalized occupancy.

AATAGTAA: the binding signal was found to be 0.0776 normalized occupancy.

As for ACACGCGT, the binding signal came out at 0.13 normalized occupancy.

Consider CATGTGGG, for which the binding signal was 0.144 normalized occupancy.

ACTGTGAT: the binding signal stood at 0.0734 normalized occupancy.

For CGCCACGA, the binding signal stood at 0.0799 normalized occupancy.

For the sequence GGCGTGGA, the binding signal turned out to be 0.0968 normalized occupancy.

In the case of AATGCGTC, the binding signal turned out to be 0.0736 normalized occupancy.

On to ACAACTAA, for which the binding signal stood at 0.0755 normalized occupancy.

As for CTACACGA, the binding signal worked out at 0.0821 normalized occupancy.

GTACGTTA: the binding signal came out at 0.0781 normalized occupancy.

As for GAAGTGAC, the binding signal came out at 0.0733 normalized occupancy.

As to AGTAGTAG, the binding signal was found to be 0.0786 normalized occupancy.

AACACAGC: the binding signal came to 0.0787 normalized occupancy.

For CACATGTG, the binding signal came to 0.216 normalized occupancy.

For the sequence CACCATGC, the binding signal worked out at 0.108 normalized occupancy.

Consider CACAGTCA, for which the binding signal amounted to 0.0797 normalized occupancy.

As to AAGACATG, the binding signal is 0.0912 normalized occupancy.

Turning to GGAGCCAA, the binding signal was 0.0767 normalized occupancy.

Regarding AGCACGCC, the binding signal was determined as 0.0846 normalized occupancy.

Turning to CGCGCGTA, the binding signal came to 0.0797 normalized occupancy.

Take AGGGTCAC: the binding signal turned out to be 0.0776 normalized occupancy.

Take ATGCCACC: the binding signal worked out at 0.0841 normalized occupancy.

Take CATGCCGC: the binding signal is 0.105 normalized occupancy.

For TAGAGCTA, the binding signal came out at 0.0719 normalized occupancy.

ATCTTTAC: the binding signal was 0.0755 normalized occupancy.

Take GATTTAGA: the binding signal worked out at 0.0724 normalized occupancy.

On to GACGTGAC, for which the binding signal was 0.0813 normalized occupancy.

Regarding GGCTATCA, the binding signal worked out at 0.0738 normalized occupancy.

For the sequence CTCGCGTA, the binding signal worked out at 0.0788 normalized occupancy.

On to AACAAGAA, for which the binding signal is 0.0753 normalized occupancy.

ACCCATGC: the binding signal is 0.108 normalized occupancy.

Regarding CTTAATCA, the binding signal turned out to be 0.073 normalized occupancy.

For the sequence CAGGCACC, the binding signal came to 0.0774 normalized occupancy.

Consider AGTCTCGA, for which the binding signal turned out to be 0.0741 normalized occupancy.

As for CCGATAAA, the binding signal was determined as 0.0723 normalized occupancy.

Turning to AAGGTGTC, the binding signal amounted to 0.0775 normalized occupancy.

For the sequence ATGATTGG, the binding signal amounted to 0.0808 normalized occupancy.

With AAACGTAA, the binding signal stood at 0.0743 normalized occupancy.

Regarding GACACCCA, the binding signal was 0.0749 normalized occupancy.

Consider TATGCATA, for which the binding signal worked out at 0.0811 normalized occupancy.

AGCATACT: the binding signal stood at 0.0804 normalized occupancy.

With AGCCACGG, the binding signal is 0.0742 normalized occupancy.

With CGCGTGAA, the binding signal came to 0.105 normalized occupancy.

On to CAATTTCA, for which the binding signal amounted to 0.0751 normalized occupancy.

For AGCTGAAA, the binding signal came to 0.0723 normalized occupancy.

As to ACCTCAAA, the binding signal came to 0.0749 normalized occupancy.

As for CGAATGCG, the binding signal is 0.0744 normalized occupancy.

For the sequence GTGGACCA, the binding signal amounted to 0.0775 normalized occupancy.

For AGAGCATA, the binding signal was determined as 0.0815 normalized occupancy.

With CCACCATC, the binding signal stood at 0.0768 normalized occupancy.

In the case of CTGCGTGA, the binding signal came to 0.0818 normalized occupancy.

Consider CTGCATGC, for which the binding signal was 0.1 normalized occupancy.

For the sequence AGCGTGGA, the binding signal is 0.106 normalized occupancy.

Take ACTTGACA: the binding signal turned out to be 0.0819 normalized occupancy.

In the case of GAAATAGC, the binding signal came to 0.0789 normalized occupancy.

For ATCATATC, the binding signal was 0.0861 normalized occupancy.

For the sequence CACTGCTG, the binding signal is 0.0746 normalized occupancy.

Regarding CTTATAGA, the binding signal came out at 0.0769 normalized occupancy.

Consider AATGCGGC, for which the binding signal was found to be 0.0814 normalized occupancy.

As for GAGACATC, the binding signal turned out to be 0.0756 normalized occupancy.

With CGGACCCC, the binding signal worked out at 0.0732 normalized occupancy.

On to AGTTCTAC, for which the binding signal stood at 0.0751 normalized occupancy.

On to AACGTGCT, for which the binding signal was found to be 0.115 normalized occupancy.

As to CCATGTAG, the binding signal came to 0.0836 normalized occupancy.

In the case of ATACATGC, the binding signal came to 0.104 normalized occupancy.

Consider TAAGAGTA, for which the binding signal was found to be 0.0797 normalized occupancy.

Turning to ATGTGGTC, the binding signal was 0.0985 normalized occupancy.

With CACGCGTG, the binding signal worked out at 0.17 normalized occupancy.

For the sequence TAACTGCA, the binding signal was determined as 0.0726 normalized occupancy.
